In the library only some 1.8% were active in any assay of this set; here they are far more common.
APP 5UTR inh – inhibitors of APP translation via 5'UTR reporter, primary screen, APP 5'UTR luciferase, SH-SY5Y cells; SH-SY5Y APP 5'UTR-luciferase reporter, luminescence; 0.82% of 190,000 active; inhibition, % at 2 µM; AID 1285, 2008;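 active = inhibition above a set limit, derived from the sample mean plus 3 SD, cut at about 45% in these data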
Ba/F3 V617F tox – reduced viability of JAK2V617F-dependent Ba/F3 cells, primary screen, JAK2V617F inhibitor project, cell-based, Ba/F3 EpoR-JAK2V617F, luminescence. inhibition, % at 5.6 µM. ATP luminescence. AID 1446, 2008. 1.1% of 220,000 active;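 active = inhibition above the campaign mean plus 3 SD over all tested compounds, cut at about 24% in these data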;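 note: cytokine-independent growth of Ba/F3 cells driven by EpoR plus mutant JAK2; 0% = DMSO-treated cells and 100% = JAK inhibitor I control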
IEC-6 tox-1 – cytotoxicity in IEC-6 intestinal epithelial cells, primary screen, cytotoxicity control for KLF5 inhibitor project, cell-based, luminescence | 0.78% of 290,000 active | AID 1825, 2009 | inhibition, % at 5 µM | IEC-6 cytotoxicity, luminescence viability;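 note: 0% = plate median of test compound wells and 100% = cytotoxic reference compound wells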
BaF3 parental – parental Ba/F3 cell viability inhibition, counter-screen for JAK2V617F inhibitor project, murine pro-B, CellTiter-Glo luminescence | CellTiter-Glo ATP luminescence | inhibition, % at 5.6 µM | 1.1% of 220,000 active;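 active = inhibition above a per-campaign cutoff, the mean inhibition of all tested compounds plus 3 SD, cut at about 27% in these data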;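 note: 0% = DMSO wells and 100% = JAK Inhibitor I control wells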
KLF5 inh – KLF5 expression inhibitors, primary screen, DLD-1 cells, luminescence | 0.23% of 290,000 active | DLD-1 KLF5 promoter-luciferase reporter | inhibition, % at 5 µM;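 active = inhibition above a per-plate limit of that plate's mean compound inhibition plus 3 SD, cut at about 60% in these data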;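 note: 0% = DMSO wells and 100% = LY294002 at 200 µM; higher means less KLF5 promoter-driven luciferase light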
KLF5 inh confirm – KLF5 expression inhibitors, confirmation, DLD-1 cells, luminescence | shares compounds with KLF5 inh | AID 1834, 2009 | 79% of 610 active | inhibition, % at 4 µM | DLD-1 KLF5 promoter firefly luciferase reporter;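 active = inhibition above a set limit taken from the earlier primary screen, cut at about 63% in these data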;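 note: 0% = DMSO wells and 100% = LY294002 at 200 µM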
IEC-6 tox-2 – cytotoxicity in rat IEC-6 cells, cytotoxicity control for KLF5 inhibitor project, cell-based, luminescence, triplicate | shares compounds with KLF5 inh | inhibition, % at 4 µM | AID 1905, 2009 | IEC-6 rat intestinal cells, viability luminescence | 56% of 610 active; in the data active = inhibition above about 23%;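 note: cells exposed to compounds for 48 hours before viability read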
IEC-6 cytotox cf – cytotoxic compounds in IEC-6 epithelial cells, confirmation, cytotoxicity control, cell-based, luminescence | shares compounds with IEC-6 tox-1 | IEC-6 rat intestinal epithelial viability | inhibition, % at 5 µM | 63% of 1,900 active | AID 1907, 2009;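 note: 0% = vehicle and 100% = reference cytotoxic drug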
An asterisk follows results filed as active; nt = no result shown. Cut-off read from the data, not from the text of the source, unless noted: active = inhibition above about 22%; inactive = the rest.

SMILES	APP 5UTR inh	Ba/F3 V617F tox	IEC-6 tox-1	BaF3 parental	KLF5 inh	KLF5 inh confirm	IEC-6 tox-2	IEC-6 cytotox cf
COc1c(C)cccc1C(=O)NCc1ccc2c(c1)OCO2	nt	nt	-7	nt	-29	nt	nt	nt
Cc1cc(C(=O)CN2C(=O)c3ccccc3S2(=O)=O)c(C)n1CC1CCCO1 (stereo not drawn)	86*	-3	-3	1	83*	104*	17	nt
CCCCSCc1nc2ccccn2c1Br	-23	-1	-2	9	7	nt	nt	nt
CCN1/C(=C/C=C/c2oc3ccc(-c4ccccc4)cc3[n+]2CC)Oc2ccc(-c3ccccc3)cc21	74*	100*	61*	78*	15	nt	nt	5
CCCCCCCCCCn1ccc(=N)cc1	nt	99*	66*	100*	86*	70*	62*	72*
Cc1ccc(/C=C2\SC(=S)N(CCCC(=O)NC3CCCC3)C2=O)cc1	nt	nt	3	nt	65*	4	5	nt
COc1ccc(/C=N/NC(=O)COc2ccccc2-c2ccccc2)cc1	96*	76*	79*	76*	65*	77*	54*	56*
CSCCC(N=C1NS(=O)(=O)c2ccccc21)C(=O)NCCc1ccccc1 (stereo not drawn)	nt	nt	2	nt	-41	nt	nt	nt
COc1ccc(S(=O)(=O)/N=C2\C=C(Nc3ccc(O)cc3)C(=O)c3ccccc32)cc1	nt	nt	101*	nt	104*	114*	102*	100*
COc1ccc(-c2[nH]ncc2/C=C(/C#N)C(=O)NC2CCCCC2)cc1	8	1	16	3	-24	nt	nt	nt
CC1CCN(c2ccccc2NC(=O)c2ccc([N+](=O)[O-])o2)CC1	nt	nt	5	nt	-6	nt	nt	nt
Cc1ccc(COC(=O)c2cc([N+](=O)[O-])ccc2N2CCOCC2)cc1	nt	nt	87*	nt	83*	84*	74*	61*
COc1cccc(CNC(=O)c2nnn(CC(=O)Nc3ccc(Br)cc3)c2N)c1	nt	nt	34*	nt	0	nt	nt	18
CCS(=O)(=O)c1ncc(Cl)c(C(=O)Nc2ccc(S(=O)(=O)N(C)c3ccccc3)cc2)n1	nt	nt	101*	nt	85*	4	6	28*
CCCCN1C(C(=O)Nc2ncccn2)=C(O)c2ccccc2S1(=O)=O	nt	nt	-2	nt	-19	nt	nt	nt
COc1ccc(C(CNC(=O)c2ccc(-c3ccccc3)cc2)N(C)C)cc1OC (stereo not drawn)	nt	nt	1	nt	-24	nt	nt	nt
CCC(=O)N1CCN(c2ccccc2NC(=O)c2ccc([N+](=O)[O-])o2)CC1	nt	nt	38*	nt	1	nt	nt	16
N#CC(C#N)=C(Nc1ccc(F)cc1)SCc1cccc(Br)c1	1	20	30*	13	65*	68*	28*	41*
C=CCn1c(SCc2cc(C(C)=O)ccc2OCC)nc2ccccc2c1=O	93*	84*	34*	79*	65*	79*	64*	nt
CNC1=C(N(C(C)=O)c2ccc(Br)cc2)C(=O)c2ccccc2C1=O	55*	100*	14	102*	97*	94*	18	nt
Cc1ccc(NC(=O)CCCSc2ccccc2)cc1S(=O)(=O)N1CCOCC1	-8	0	6	2	6	nt	nt	nt
Cc1nc(SCC(=O)Nc2nc3ccccc3s2)c(C#N)c(C)c1C	64*	1	5	9	96*	108*	27*	nt
CN(C)c1nc(=NCc2ccco2)ss1	nt	12	97*	8	-5	nt	nt	30*
CCN(CC)CCn1c(=S)[nH]c2ccc(Br)cc2c1=O	-12	4	-4	9	-28	nt	nt	nt
C[C@@H]1CN(C(=O)c2cc(COc3cccc(C(F)(F)F)c3)on2)C[C@H](C)O1	nt	nt	3	nt	-73	nt	nt	nt
SMILES	APP 5UTR inh	Ba/F3 V617F tox	IEC-6 tox-1	BaF3 parental	KLF5 inh	KLF5 inh confirm	IEC-6 tox-2	IEC-6 cytotox cf
O=C(Nc1ccc(Cl)cn1)c1cccc2ccccc12	nt	nt	44*	nt	-3	nt	nt	25*
CCN(C(=O)CSc1cc(C)c2ccccc2n1)c1c(N)n(Cc2ccccc2)c(=O)[nH]c1=O	0	3	0	3	-9	nt	nt	nt
COc1cc(CN2C(=O)C(NC(=O)c3ccco3)(C(F)(F)F)C3=C2CC(C)(C)CC3=O)cc(OC)c1 (stereo not drawn)	8	4	-1	6	-15	nt	nt	nt
CC(C)c1ccc(NC(=O)Nc2cnccn2)cc1	nt	nt	42*	nt	-82	nt	nt	15
O=C1CCCC(=NCc2ccco2)C1	20	-2	2	-1	-7	nt	nt	nt
O=C(Nc1ccc(Br)cn1)c1ccc(Br)s1	nt	nt	28*	nt	-106	nt	nt	2
Cc1cccc(NC(=O)/C(C#N)=C/c2cccc([N+](=O)[O-])c2)n1	nt	nt	-7	nt	1	nt	nt	nt
COc1ccc(CCC(=O)N(C)CC(=O)Nc2cc(C)ccc2C)cc1	5	-1	1	1	-14	nt	nt	nt
O=C1[C@@H]2Cc3c([nH]c4ccccc34)C(c3ccc([N+](=O)[O-])cc3)N2C(=O)CN1C1CC1 (stereo partly drawn)	nt	nt	80*	nt	69*	75*	45*	50*
Cn1nnnc1SCc1ccc([N+](=O)[O-])cc1	nt	-2	-2	6	-19	nt	nt	nt
CN(C)c1ccc(/C=N/NC(=O)COc2ccccc2)cc1	-12	2	-2	7	-39	nt	nt	nt
COc1ccc(C(=O)CN2C(=O)c3ccccc3S2(=O)=O)cc1	nt	-3	-3	-4	72*	56	-4	nt
Cc1cc(=O)n(C)c2ccc(S(=O)(=O)N3CCOCC3)cc12	nt	nt	15	nt	-22	nt	nt	nt
CC(=O)/C(C#N)=C1\NC(=O)C(Cc2ccccc2C)S1 (stereo not drawn)	nt	4	71*	9	40	nt	nt	47*
CN(C)S(=O)(=O)c1ccc(-c2csc(N/N=C/c3ccco3)n2)cc1	nt	0	11	0	-17	nt	nt	nt
O=C(Nc1ccc(Br)cn1)c1ccc(Cl)s1	nt	nt	10	nt	-223	nt	nt	nt
COc1ccc2nc(SCC(=O)NC3CCCC3)c(C)cc2c1	nt	nt	45*	nt	71*	85*	16	27*
COc1ccc(CCCC(=O)Nc2ccccc2F)cc1	-36	-5	-4	0	2	nt	nt	nt
